Parameters in all cases: scale not given: direction of the effect not stated beside the values
Assay [1] has as its target Protein translocase subunit SecA (Escherichia coli (strain K12)) (UniProt P10408). Briefly: Assay to Identify E. coli SecA ATPase Inhibitors. In kind it is functional. The settings on record: 30 µM.
For assay [2], the target named is T1, Ubiquitin-activating enzyme e1, putative (Leishmania donovani (strain BPK282A1)) (UniProt E9BSI1).
T1 sequence (whole entry): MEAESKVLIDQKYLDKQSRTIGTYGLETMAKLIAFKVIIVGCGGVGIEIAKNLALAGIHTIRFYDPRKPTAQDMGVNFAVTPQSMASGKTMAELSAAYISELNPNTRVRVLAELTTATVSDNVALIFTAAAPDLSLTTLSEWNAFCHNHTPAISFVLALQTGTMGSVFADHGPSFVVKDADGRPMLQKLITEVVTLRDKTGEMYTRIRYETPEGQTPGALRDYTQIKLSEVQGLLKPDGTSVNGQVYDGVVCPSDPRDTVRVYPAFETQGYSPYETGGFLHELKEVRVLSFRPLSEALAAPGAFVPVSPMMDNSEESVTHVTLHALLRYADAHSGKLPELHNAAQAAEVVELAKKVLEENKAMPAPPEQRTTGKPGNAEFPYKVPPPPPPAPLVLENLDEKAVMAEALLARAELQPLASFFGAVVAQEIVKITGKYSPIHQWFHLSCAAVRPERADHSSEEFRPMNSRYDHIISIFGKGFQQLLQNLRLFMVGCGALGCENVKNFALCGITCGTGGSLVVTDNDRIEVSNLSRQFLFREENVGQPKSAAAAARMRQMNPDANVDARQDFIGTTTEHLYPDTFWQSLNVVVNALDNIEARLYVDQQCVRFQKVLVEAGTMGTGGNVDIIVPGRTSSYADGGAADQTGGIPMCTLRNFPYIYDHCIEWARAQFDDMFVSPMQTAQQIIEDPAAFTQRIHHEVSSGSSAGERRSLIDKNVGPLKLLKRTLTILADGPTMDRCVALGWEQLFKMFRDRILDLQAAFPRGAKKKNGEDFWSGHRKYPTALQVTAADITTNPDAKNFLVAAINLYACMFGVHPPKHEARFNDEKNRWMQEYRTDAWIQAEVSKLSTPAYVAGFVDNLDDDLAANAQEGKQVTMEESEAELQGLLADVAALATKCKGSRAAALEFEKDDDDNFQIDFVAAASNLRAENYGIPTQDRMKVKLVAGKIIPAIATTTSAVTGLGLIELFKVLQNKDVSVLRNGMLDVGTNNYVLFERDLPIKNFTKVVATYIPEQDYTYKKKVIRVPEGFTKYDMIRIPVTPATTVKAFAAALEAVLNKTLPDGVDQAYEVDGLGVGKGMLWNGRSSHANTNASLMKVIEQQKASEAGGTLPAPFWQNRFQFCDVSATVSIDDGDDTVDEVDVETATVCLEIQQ
Briefly: Leishmania donovani Ubiquitin Activating Enzyme (LdE1). In kind it is functional. Conditions: 30 µM.

In assay [3] the target is AMP-activated protein kinase, AMPK (Homo sapiens) (UniProt P54646+O43741+P54619+Q9UGJ0+Q9Y478+Q13131+Q9UGI9). Briefly: AMP-dependent Kinase enzyme assay. An in vitro enzyme assay that detects ADP turnover that is directly proportional to AMPK activity. This uses naive AMPK that is activated during the assay with MK-8722. It counts as functional. Conditions: 30 µM.
Assay [4] deals with Sialic acid-binding Ig-like lectin 9 (Homo sapiens) (UniProt Q9Y336). Description: Hs-Siglec9 ALPHAscreen SOP 20170721. The settings on record: 10 µM. Background: Alpha assays give light when donor and acceptor beads are brought close together.
Assay [5] concerns Trypanosoma cruzi. Description: Trypanosoma cruzi phosphomannomutase and mannose-1-phosphate guanylyltransferase assay. In kind it is functional. The settings on record: 10 µM.
In assay [6] the target is T2, Arginase-2, mitochondrial (Homo sapiens) (UniProt P78540).
T2 sequence (whole entry): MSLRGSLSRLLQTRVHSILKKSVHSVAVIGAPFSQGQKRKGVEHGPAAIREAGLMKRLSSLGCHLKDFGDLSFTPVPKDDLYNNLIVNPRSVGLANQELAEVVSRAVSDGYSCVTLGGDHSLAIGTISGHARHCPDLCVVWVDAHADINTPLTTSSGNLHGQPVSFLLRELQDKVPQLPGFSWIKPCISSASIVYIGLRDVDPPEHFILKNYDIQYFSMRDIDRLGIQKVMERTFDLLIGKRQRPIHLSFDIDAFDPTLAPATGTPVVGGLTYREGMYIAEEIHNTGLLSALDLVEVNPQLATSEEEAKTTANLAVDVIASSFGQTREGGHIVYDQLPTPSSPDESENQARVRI
Description: in vitro enzyme assay to detect the production of urea directly proportional to the activity of Arginase II. Further: in the data most compounds retested in dose-response had high values. Conditions: 33.3 µM. It counts as functional.

Assay [7] concerns the target T3, Proteasome subunit beta (Trypanosoma cruzi) (UniProt O96673).
T3 sequence (whole entry): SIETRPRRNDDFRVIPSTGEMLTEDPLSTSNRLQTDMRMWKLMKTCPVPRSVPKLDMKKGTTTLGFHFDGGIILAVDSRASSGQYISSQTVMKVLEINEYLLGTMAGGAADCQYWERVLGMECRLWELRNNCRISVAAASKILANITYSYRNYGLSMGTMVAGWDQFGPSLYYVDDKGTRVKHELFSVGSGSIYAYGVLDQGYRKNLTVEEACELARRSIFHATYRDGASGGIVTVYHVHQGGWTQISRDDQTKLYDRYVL
Description: Trypanosoma cruzi proteasome chymotrypsin-like activity (TcProtChymo) assay. Further: in the data most compounds retested in dose-response had high values. The settings on record: 9.37 µM. In kind it is functional.

The species named for assay [8] is Homo sapiens. Description: To identify inhibition of the IFN signalling (Jak-Stat) pathway via expression of an eGFP reporter gene under the control of an IFN-stimulated response element (ISRE) containing MxA promoter. In kind it is functional. The settings on record: 30 µM. (A reporter such as luciferase makes a cellular process visible.)
In assay [9] the target is T4, Tyrosyl-tRNA synthetase, putative (Trypanosoma cruzi (strain CL Brener)) (UniProt Q4DSP6).
T4 sequence (whole entry): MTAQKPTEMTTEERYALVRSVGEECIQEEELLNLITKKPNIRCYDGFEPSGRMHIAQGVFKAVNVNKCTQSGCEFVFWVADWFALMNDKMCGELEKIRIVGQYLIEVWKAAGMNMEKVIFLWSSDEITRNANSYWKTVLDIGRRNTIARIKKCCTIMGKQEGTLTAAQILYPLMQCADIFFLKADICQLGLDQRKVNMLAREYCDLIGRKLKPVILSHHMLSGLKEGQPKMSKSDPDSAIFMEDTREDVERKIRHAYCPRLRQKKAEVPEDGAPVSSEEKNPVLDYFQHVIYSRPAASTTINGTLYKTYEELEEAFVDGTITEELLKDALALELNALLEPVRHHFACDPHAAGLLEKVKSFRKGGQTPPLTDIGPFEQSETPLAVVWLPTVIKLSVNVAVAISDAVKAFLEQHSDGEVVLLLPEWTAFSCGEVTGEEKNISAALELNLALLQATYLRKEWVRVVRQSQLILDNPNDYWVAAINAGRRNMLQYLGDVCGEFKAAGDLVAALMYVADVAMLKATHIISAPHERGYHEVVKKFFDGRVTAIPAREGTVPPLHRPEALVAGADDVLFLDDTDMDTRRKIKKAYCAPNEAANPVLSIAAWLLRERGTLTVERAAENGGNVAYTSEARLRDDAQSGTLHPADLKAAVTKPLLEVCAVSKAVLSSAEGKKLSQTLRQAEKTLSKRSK
Briefly: Trypanosoma cruzi tyrosyl tRNA synthetase (TcYRS) _High Tyrosine SOP. Further: in the data most compounds retested in dose-response had high values. In kind it is functional. The settings on record: 30 µM.

For assay [10], the target named is T4, Tyrosyl-tRNA synthetase, putative (Trypanosoma cruzi (strain CL Brener)). Description: Trypanosoma cruzi tyrosyl tRNA synthetase (TcYRS) SOP. In kind it is functional. The settings on record: 30 µM.
The target in assay [11] is Chromo domain-containing protein 1 (Saccharomyces cerevisiae (strain ATCC 204508 / S288c) (Baker's yeast)) (UniProt P32657). Description: ScCHD-1 Enzyme Inhibition Assay. Further: in the data most compounds retested in dose-response had high values. The settings on record: 30 µM. It counts as functional.

Drawing on ChEMBL document CHEMBL3988442, “University of Dundee, Small-Polar-MMV Screening Library” (2021), this text covers Percent Effect for 8 compounds.

The structures appear in SMILES notation. For some of these results: Entries with a potency or affinity are not part of this list.

Sequence of Chromo domain-containing protein 1 (Saccharomyces cerevisiae (strain ATCC 204508 / S288c) (Baker's yeast)) (P32657 whole entry, the tested form may be a part): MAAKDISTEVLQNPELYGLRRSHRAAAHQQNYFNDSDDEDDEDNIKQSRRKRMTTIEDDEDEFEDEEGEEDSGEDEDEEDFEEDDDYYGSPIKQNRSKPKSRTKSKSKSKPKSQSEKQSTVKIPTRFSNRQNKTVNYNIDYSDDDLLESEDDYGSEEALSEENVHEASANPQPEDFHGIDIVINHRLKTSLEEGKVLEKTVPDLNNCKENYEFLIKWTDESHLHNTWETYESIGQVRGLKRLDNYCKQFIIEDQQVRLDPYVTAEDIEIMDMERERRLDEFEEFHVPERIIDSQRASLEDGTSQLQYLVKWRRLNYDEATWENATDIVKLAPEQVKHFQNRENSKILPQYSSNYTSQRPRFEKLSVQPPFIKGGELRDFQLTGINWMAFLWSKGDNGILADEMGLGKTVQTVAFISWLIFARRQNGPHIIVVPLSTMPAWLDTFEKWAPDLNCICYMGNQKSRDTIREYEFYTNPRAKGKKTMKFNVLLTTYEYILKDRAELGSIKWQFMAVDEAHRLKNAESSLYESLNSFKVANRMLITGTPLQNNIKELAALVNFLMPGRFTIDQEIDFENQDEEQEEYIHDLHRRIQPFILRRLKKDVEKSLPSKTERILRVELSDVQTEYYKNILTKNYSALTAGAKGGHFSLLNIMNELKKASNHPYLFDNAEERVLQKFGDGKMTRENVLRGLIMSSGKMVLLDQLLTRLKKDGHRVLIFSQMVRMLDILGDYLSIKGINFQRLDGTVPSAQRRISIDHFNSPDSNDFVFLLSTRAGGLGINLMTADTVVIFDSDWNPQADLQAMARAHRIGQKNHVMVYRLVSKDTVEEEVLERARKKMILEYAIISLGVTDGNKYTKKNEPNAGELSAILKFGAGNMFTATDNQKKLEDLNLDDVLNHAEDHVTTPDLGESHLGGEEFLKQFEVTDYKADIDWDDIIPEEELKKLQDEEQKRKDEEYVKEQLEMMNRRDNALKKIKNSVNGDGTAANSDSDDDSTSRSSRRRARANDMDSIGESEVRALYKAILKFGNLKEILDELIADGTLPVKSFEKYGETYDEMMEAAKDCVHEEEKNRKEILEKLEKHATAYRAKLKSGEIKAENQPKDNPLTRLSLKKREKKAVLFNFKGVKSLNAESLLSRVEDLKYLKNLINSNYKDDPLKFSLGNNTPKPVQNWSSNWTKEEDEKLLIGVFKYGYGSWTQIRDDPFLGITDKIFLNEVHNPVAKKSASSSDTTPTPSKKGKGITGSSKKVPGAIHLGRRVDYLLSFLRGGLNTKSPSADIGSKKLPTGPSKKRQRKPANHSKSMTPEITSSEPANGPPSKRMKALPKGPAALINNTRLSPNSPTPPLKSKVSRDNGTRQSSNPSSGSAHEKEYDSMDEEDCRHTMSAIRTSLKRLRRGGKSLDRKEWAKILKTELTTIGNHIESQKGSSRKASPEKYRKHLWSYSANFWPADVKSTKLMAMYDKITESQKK
Sequence of Protein translocase subunit SecA (Escherichia coli (strain K12)) (P10408 whole entry): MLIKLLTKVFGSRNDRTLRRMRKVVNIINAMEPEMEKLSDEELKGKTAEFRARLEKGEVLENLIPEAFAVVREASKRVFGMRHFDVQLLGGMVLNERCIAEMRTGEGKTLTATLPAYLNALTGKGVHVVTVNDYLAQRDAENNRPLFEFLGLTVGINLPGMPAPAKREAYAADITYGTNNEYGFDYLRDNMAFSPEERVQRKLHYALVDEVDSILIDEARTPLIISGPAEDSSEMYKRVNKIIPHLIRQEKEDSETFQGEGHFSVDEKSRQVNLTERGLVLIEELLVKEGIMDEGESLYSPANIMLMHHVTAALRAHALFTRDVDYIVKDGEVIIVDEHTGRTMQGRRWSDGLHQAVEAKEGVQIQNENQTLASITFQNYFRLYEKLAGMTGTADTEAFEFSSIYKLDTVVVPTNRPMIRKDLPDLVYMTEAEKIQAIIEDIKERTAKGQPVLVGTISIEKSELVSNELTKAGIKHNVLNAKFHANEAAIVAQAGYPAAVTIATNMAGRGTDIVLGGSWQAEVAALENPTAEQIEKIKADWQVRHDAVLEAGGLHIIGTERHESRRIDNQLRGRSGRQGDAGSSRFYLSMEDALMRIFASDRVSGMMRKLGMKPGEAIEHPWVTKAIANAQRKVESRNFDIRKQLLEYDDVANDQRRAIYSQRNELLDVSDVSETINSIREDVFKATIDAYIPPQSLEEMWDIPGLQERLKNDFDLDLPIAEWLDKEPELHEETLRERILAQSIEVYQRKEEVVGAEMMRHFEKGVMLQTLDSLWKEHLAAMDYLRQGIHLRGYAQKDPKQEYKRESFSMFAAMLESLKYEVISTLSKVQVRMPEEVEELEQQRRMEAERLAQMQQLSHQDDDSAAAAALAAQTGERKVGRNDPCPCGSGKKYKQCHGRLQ
Sequence of Sialic acid-binding Ig-like lectin 9 (Homo sapiens) (Q9Y336 whole entry): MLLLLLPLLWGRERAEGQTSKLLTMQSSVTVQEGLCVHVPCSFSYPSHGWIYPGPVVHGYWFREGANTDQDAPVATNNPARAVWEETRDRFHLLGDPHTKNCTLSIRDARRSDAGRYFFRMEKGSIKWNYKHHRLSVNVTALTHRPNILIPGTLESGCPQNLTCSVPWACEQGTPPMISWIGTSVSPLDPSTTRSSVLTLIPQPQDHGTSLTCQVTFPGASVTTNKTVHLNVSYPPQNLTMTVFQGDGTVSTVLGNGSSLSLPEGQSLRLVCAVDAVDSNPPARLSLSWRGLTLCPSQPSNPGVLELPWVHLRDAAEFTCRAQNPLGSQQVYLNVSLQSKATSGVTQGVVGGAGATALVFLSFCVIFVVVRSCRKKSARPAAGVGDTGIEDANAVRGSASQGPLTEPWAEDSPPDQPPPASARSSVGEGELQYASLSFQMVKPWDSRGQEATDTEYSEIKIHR

In the case of `Cn1cc(C[C@H]2[C@H](O)CCN2CC2CC2)cn1`, the Percent Effect in assay [1] is -2.02%; in assay [2], -2.7%; in assay [3], 6.23%; in assay [4], 1.34%; in [5], 1.27%; in assay [6], -32.8%. The Percent Effect in assay [7] was 11.2%; in assay [8], 1.21%; in assay [9] it was 5.41%; in assay [10], 5.13%; in assay [11], 0.853%.

`CCCn1nc2c(cc1=O)CN(CCCN1CCCC1=O)CC2`: the Percent Effect in assay [1] is -3.62%; in [2], -2.7%; in assay [3], -101%; in [4], 1.97%; in assay [5], -2.55%; in assay [6], -1.6%. The Percent Effect was 29.6% in assay [7]; 17.5% in assay [8]; 4.43% in [9]; -1.24% in assay [10]; -3.69% in assay [11].

`CC(C)c1nc(C2CCCN2CCc2ccncc2)no1` (stereo not drawn): the Percent Effect in assay [1] was -3.81%; in [2] it was 0%; in assay [3], 6.93%; in assay [4], -0.839%; in assay [5], -2.25%; in [6], -0.356%. Further, the Percent Effect in assay [7] is 13%; in assay [8] it was 27%; in assay [9] it was 2.91%; in assay [10] it was -4.88%; in assay [11], -0.507%.

`O=C(NCc1ccc(-n2cncn2)nc1)c1ccoc1`: the Percent Effect in assay [1] was -8.93%; in [2], 0%; in [3], -18.3%; in [4] it was 31.6%; in assay [5] it was 11.6%; in assay [6] it was -10.4%. Further, the Percent Effect was 0.901% in assay [7]; 3.65% in assay [8]; 4.43% in assay [9]; 18.5% in [10]; -15.1% in [11].

As to `Cc1ccc(-c2cc(N)c(=O)n(CC(=O)NCC3CC3)n2)s1`, the Percent Effect in assay [1] was -3.74%; in [2], 6.76%; in [3], 19.9%; in [4], 2.48%; in assay [5], -0.395%; in assay [6], -5.8%. Moreover, the Percent Effect in assay [7] is 9.2%; in [8] it was 11.4%; in assay [9], 1.07%; in assay [10] it was 9.09%; in [11] it was -14.1%.

Turning to `COc1cc(C)ccc1OCCC(=O)N1CCCC1Cn1cccn1` (stereo not drawn), the Percent Effect is -6.85% in assay [1]; 15.8% in assay [2]; -7.6% in assay [3]; 14.4% in assay [4]; 3.64% in [5]; -1.44% in [6]. Further, the Percent Effect is 0.254% in assay [7]; 1.25% in [8]; 5.42% in [9]; 13.6% in assay [10]; -6.6% in assay [11].

As to `COc1cccc(CN2CCCC2c2c(C)nn(C)c2C)c1` (stereo not drawn), the Percent Effect in assay [1] is -1.8%; in [2], -2.53%; in assay [3] it was -4.49%; in assay [4], 11.6%; in assay [5], 0.661%; in [6], 0.38%. The Percent Effect in [7] was -1.72%; in assay [8], -9.36%; in [9] it was 5.42%; in [10], -1.27%; in assay [11], -3.67%.

As to `O=C(C(CNCc1ccsc1)c1ccccc1)N1CCOCC1` (stereo not drawn), the Percent Effect in assay [1] was -5.96%; in [2], 5.2%; in assay [3], -2.02%; in assay [4] it was 3.85%; in [5], 1.87%; in assay [6], 5.52%. The Percent Effect is 6.49% in [7]; -32.4% in [8]; 1.07% in assay [9]; 1.24% in [10]; 1.41% in assay [11].
